This note sets out measurements from PubChem BioAssay.

Assay [1] in a line: binders of probe aFSTL3 on microarray, primary screen, stem cell growth factor project, biochemical, small-molecule microarray, fluorescence 635/667 (AID 1064).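 Note: measures binding of the biotinylated anti-FSTL3 antibody to printed compounds.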 The following applies: higher = more signal.
Assay [2] can be described thus: binders from COS7 lysate, DM2A8 probe, primary screen, torsin A project, cell lysate, small-molecule microarray, fluorescence 635/667 (AID 1065). The following applies: higher = more signal, COS7 lysate expressing mutant human TOR1A.
Assay [3] is described as follows: binders of probe aFGF2 on microarray, primary screen, stem cell growth factor project, biochemical, small-molecule microarray, fluorescence 635/667 (AID 1067).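 Note: measures binding of biotinylated aFGF2 protein to printed compounds on slides; z-score merges feature fluorescence and signal-to-noise across triplicate slides.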 The settings on record: higher = more signal.
A short description of assay [4]: binders of probe aFGF10 on microarray, primary screen, stem cell growth factor project, biochemical, small-molecule microarray, fluorescence 635/667 (AID 1071).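 Note: score merges 667 nm spot intensity and signal to noise from triplicate slides.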 The settings on record: higher = more signal.
The target in assay [5] is Neurogenic locus notch homolog protein 2 (Homo sapiens) (UniProt Q04721). In words: Notch2 binders on small-molecule microarrays, primary screen, biochemical, small-molecule microarray, 635 nm fluorescence, stem cell growth factors (AID 1073). The settings on record: Notch2 binding, higher = more signal.
Assay [6] addresses Pro-neuregulin-1, membrane-bound isoform (Homo sapiens) (UniProt Q02297). In words: NRG1 binders on small-molecule microarrays, primary screen, psychiatric disease protein project, biochemical, small-molecule microarray, fluorescence 635/667 (AID 1075).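 Note: score combines 667 nm spot fluorescence with signal to noise.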 The following applies: NRG1 binding, 635 nm fluorescence, higher = more signal.
The test system of assay [7] is Neuregulin-1 EGF-like domain. The assay can be described thus: binders of neuregulin-1 EGF-like domain, primary screen, biochemical, small-molecule microarray, 635 nm fluorescence (AID 1081).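 Note: binding of the protein to compounds printed on small-molecule microarray slides.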 The following applies: small-molecule microarray binding, higher = more signal.
A short description of assay [8]: FRG1 promoter luciferase signal modulators, primary screen, FRG1 inhibition for FSHD, cell-based, C2C12 myotubes, firefly/Renilla luciferase, luminescence (AID 1084). The following applies: higher = more signal, called active from +8 up or from −8 down.
The nature of assay [9]: binders of probe aFST on microarray, primary screen, stem cell growth factor project, biochemical, small-molecule microarray, fluorescence 635/667 (AID 1086).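 Note: score merges 667 nm fluorescence with signal-to-noise of each printed compound spot.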 The following applies: higher = more signal.
Assay [10] in a line: binders of probe aHhip on microarray, primary screen, stem cell growth factor project, biochemical, small-molecule microarray, fluorescence 635/667 (AID 1087).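 Note: score merges spot fluorescence at 667nm with spot signal to noise ratio.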 The settings on record: higher = more signal.
Assay [11] has as its system PRMT1 (protein arginine N-methyltransferase 1). In words: PRMT1 binders on small-molecule microarrays, primary screen, biochemical, small-molecule microarray, 635 nm fluorescence (AID 1088).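 Note: binding of Prmt1 protein to compounds spotted on small-molecule microarray slides.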 The settings on record: small-molecule microarray binding, higher = more signal.
Assay [12] in a line: yeast growth modulation, basal conditions, primary screen, YJM789 clinical isolate, OD600, 24 h (AID 1089).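 Note: growth of clinical yeast isolate S. cerevisiae YJM 789 seeded 1000 cells per well; test concentration not given here.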 The following applies: S. cerevisiae YJM789 growth, higher = more signal, called active from +8 up or from −8 down.
Assay [13] is described as follows: fission yeast growth modulation, primary screen, strain 972, OD600, 24 h, no modulator (AID 1090).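 Note: basal condition with compound alone and no growth modifier present; test concentration not given here.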 The settings on record: S. pombe 972 growth, higher = more signal, called active from +8 up or from −8 down.
Assay [14] can be described thus: S. cerevisiae growth modulation with rapamycin, primary screen, strain BY4716, OD600, 96 h (AID 1091). Note: test concentration not given here. The following applies: higher = more signal, called active from +8 up or from −8 down.
In assay [15] the target is Torsin-1A-interacting protein 2 (Homo sapiens) (UniProt Q8NFQ8). In words: LULL1 binders on small-molecule microarray, primary screen, cell lysate, human LULL1 lysate, 635/667 nm fluorescence (AID 1092).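 Note: probe is lysate of COS7 cells overexpressing human LULL1; score merges per-feature 667 nm fluorescence with signal-to-noise.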 The following applies: hLULL1 lysate binding, 635 nm fluorescence, higher = more signal.
Assay [16] can be described thus: E. coli growth modulation, two-sided OD650, primary screen, E. coli filamentation project, strain DRC41, 24 h (AID 1093).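 Note: MC1000 strain lacking acrAB efflux and sulA so SOS filamentation is blocked; test concentration not given here.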 The following applies: OD650, 24 h, higher = more signal, called active from +8 up or from −8 down.
Assay [17] in a line: small-molecule microarray binders of probe aLefty2, primary screen, biochemical, biotinylated probe, 635/667 nm fluorescence (AID 1094).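 Note: score merges spot fluorescence near 667 nm with spot signal-to-noise ratio.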 The following applies: higher = more signal.
In assay [18] the test system is Noggin (protein binding on small-molecule microarray). In words: Noggin binders on small-molecule microarray, primary screen, biochemical, 635/667 nm fluorescence (AID 1095).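 Note: score merges 667 nm feature fluorescence with signal to noise over triplicate slides.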 The following applies: 635 nm fluorescence, higher = more signal.
Assay [19] deals with Neurogenic locus notch homolog protein 3 (Homo sapiens) (UniProt Q9UM47). In words: NOTCH3 binders on small-molecule microarray, primary screen, biochemical, 635/667 nm fluorescence (AID 1096). The following applies: NOTCH3 binding, 635 nm fluorescence, higher = more signal.
The nature of assay [20]: small-molecule microarray binders of probe aEGFR, primary screen, biochemical, biotinylated probe, 635/667 nm fluorescence (AID 1097).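 Note: probe is a biotinylated anti-EGFR antibody binding compounds printed on slides; score combines fluorescence near 667 nm and signal to noise of each spot.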 The following applies: higher = more signal.

Activity calls are given as the source filed them.

Pro-neuregulin-1, membrane-bound isoform (Homo sapiens), sequence (Q02297 whole entry, looked up, the tested form may be a part, canonical isoform): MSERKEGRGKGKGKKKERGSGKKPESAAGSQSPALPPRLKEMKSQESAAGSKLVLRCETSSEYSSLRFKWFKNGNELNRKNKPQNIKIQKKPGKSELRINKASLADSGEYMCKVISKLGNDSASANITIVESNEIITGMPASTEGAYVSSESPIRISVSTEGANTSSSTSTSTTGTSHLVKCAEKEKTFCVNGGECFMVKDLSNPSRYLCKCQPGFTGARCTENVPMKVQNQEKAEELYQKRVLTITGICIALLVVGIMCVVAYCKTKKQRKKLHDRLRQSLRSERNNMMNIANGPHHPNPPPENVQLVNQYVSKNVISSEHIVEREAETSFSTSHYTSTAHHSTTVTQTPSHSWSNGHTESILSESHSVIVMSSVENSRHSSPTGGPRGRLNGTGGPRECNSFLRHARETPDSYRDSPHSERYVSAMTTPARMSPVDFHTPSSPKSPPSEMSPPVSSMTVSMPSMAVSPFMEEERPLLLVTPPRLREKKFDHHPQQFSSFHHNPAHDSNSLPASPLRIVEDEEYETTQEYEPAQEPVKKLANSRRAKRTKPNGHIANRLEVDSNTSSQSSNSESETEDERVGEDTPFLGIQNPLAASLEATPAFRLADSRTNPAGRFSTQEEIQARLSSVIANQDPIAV
Neurogenic locus notch homolog protein 3 (Homo sapiens), sequence (Q9UM47 whole entry, looked up): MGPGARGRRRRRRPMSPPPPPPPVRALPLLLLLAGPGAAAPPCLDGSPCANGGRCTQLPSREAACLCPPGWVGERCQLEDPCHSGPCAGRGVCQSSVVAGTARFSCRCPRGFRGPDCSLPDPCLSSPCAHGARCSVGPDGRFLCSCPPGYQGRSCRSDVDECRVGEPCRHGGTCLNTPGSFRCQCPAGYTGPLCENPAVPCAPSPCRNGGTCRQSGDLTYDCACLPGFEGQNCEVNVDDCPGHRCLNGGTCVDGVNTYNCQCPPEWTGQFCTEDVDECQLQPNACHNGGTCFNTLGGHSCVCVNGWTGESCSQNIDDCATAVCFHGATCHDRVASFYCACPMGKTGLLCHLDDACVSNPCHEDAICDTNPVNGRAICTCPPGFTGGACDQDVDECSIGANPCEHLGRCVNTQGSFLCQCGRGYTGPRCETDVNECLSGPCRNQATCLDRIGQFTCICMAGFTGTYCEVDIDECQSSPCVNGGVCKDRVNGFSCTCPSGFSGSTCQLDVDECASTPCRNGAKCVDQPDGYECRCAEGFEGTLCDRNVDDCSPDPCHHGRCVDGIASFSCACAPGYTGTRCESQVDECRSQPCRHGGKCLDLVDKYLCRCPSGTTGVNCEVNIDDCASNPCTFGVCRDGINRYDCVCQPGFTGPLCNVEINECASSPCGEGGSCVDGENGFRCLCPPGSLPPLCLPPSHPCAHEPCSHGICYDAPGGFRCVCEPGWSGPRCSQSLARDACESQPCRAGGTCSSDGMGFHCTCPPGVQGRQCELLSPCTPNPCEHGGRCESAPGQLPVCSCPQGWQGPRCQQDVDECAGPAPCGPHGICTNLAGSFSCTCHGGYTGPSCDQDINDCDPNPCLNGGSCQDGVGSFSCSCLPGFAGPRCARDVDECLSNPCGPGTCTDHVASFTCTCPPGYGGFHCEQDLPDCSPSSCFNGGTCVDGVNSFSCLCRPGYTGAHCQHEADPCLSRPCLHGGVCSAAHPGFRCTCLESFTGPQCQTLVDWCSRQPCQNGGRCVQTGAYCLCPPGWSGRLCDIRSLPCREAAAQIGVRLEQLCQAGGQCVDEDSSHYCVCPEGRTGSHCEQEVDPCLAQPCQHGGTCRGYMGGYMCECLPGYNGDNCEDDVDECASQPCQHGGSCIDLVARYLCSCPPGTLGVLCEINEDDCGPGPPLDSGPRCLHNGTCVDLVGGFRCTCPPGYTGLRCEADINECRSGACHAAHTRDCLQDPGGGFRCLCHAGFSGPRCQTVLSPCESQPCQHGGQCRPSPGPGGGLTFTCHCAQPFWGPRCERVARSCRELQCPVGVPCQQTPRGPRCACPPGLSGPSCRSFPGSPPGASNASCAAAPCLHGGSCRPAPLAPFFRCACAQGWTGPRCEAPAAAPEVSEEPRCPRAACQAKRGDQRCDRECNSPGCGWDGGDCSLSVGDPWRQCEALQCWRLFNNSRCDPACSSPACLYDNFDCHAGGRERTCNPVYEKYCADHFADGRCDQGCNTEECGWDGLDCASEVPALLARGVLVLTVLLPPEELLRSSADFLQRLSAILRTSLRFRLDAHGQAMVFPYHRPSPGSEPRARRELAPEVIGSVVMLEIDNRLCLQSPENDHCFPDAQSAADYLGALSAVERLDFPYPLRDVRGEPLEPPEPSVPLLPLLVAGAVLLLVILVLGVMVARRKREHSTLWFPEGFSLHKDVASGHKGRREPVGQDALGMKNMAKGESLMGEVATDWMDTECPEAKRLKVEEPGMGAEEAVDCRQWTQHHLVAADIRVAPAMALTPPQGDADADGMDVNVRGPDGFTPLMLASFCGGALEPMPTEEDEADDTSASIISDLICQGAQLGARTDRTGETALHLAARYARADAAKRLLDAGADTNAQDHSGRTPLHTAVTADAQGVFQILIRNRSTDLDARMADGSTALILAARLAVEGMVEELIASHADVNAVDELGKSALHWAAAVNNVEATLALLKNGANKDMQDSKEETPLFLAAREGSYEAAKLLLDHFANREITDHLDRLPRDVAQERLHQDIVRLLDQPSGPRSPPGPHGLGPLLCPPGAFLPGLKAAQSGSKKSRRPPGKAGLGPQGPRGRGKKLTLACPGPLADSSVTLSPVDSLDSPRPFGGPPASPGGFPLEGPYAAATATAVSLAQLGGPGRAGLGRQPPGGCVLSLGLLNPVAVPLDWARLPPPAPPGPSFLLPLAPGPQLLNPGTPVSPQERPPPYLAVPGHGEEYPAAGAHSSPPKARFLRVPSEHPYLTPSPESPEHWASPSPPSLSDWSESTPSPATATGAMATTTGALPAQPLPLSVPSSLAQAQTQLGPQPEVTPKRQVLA
Torsin-1A-interacting protein 2 (Homo sapiens), sequence (Q8NFQ8 whole entry, looked up): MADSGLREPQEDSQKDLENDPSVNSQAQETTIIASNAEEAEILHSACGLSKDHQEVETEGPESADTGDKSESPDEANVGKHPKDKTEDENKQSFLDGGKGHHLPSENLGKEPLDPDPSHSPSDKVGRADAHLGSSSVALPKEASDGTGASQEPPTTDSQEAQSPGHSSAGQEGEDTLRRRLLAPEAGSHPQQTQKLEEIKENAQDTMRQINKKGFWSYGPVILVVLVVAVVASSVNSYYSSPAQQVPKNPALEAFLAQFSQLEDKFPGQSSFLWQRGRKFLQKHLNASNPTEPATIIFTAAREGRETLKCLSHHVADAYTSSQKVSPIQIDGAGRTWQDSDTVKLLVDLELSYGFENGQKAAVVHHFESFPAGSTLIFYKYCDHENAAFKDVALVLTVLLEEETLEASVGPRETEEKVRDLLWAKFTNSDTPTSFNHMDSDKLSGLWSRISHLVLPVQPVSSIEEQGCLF

Turning to `CC(CCC(=O)OC[C@H]1O[C@H](C#Cc2ccccc2)C=C[C@@H]1Oc1ccc(C)cc1)=NOC[C@@H](C)[C@H](OCc1ccccc1)C(C)C`, the composite z-score was -0.205 in assay [1]; -0.0926 in assay [2]; -0.121 in [3]; -0.122 in assay [4]; -0.67 in assay [5]; -1.01 in assay [6]. The composite z-score is -1.05 in assay [7]; -0.114 in assay [9]; -0.175 in [10]; -0.694 in [11]; -1.27 in [15]; -0.342 in [17]. Further, the composite z-score is 0.809 in assay [18], -1.27 in assay [19] and -0.24 in assay [20]. Also, the z-score in [8] is -0.234 (inactive); in [12] it was -0.78 (inactive); in [13], 0.484 (inactive); in [14] it was -0.468 (inactive); in assay [16] it was -0.346 (inactive).
In the case of `COC(=O)[C@H](C)NC(=O)CCC1CC(OC(=O)NCc2cccc3ccccc23)CC2(CCCC(COC(=O)NCCC(C)C)O2)O1` (stereo not given in full), the composite z-score is -0.478 in [1]; 0.151 in assay [2]; -0.167 in assay [3]; 0.0257 in assay [4]; 0.0502 in [5]; 0.543 in [6]. For the same compound, the composite z-score was 1.02 in assay [7]; 0.0638 in [9]; -0.264 in [10]; 0.651 in assay [11]; 1.84 in [15]; -0.205 in assay [17]. Also, the composite z-score in [18] is 0.352; in assay [19] it was 0.504; in assay [20], -0.112. Further, the z-score in [8] was 1.5 (inactive); in assay [12], -0.518 (inactive); in [13], -1.07 (inactive); in assay [14], -0.642 (inactive); in assay [16], 0.384 (inactive).
In the case of `CCN1C(=O)[C@H]2[C@H]3[C@H](O)[C@H](O)CC(=NO[C@@H](C)c4cc(-c5c(C)cc(C)cc5C)no4)[C@@H]3CC[C@H]2C1=O`, the composite z-score in assay [1] is -0.558; in [2], 1.13; in assay [3], -0.0243; in assay [4], 0.624; in [5] it was 0.817; in assay [6] it was 1.08. For the same compound, the composite z-score in assay [7] is 1.04; in [9], 0.544; in assay [10] it was -0.225; in assay [11], 1.55; in assay [15] it was 2; in [17], -0.0283. For the same compound, the composite z-score in [18] came to 0.529; in assay [19], 0.994; in assay [20], 0.123. The z-score in assay [8] was 0.998 (inactive); in assay [12] it was -0.393 (inactive); in assay [13], -1.15 (inactive); in [14] it was -0.875 (inactive); in assay [16], 1.16 (inactive).
Turning to `O=C1CCCC=C1C(O)C1CCCCC1` (stereo not given), the composite z-score in [1] was -0.53; in assay [2], 0.835; in assay [3], -0.141; in assay [4] it was 0.191; in assay [5], -0.0306; in assay [6], -0.594. Further, the composite z-score in [7] was -0.593; in [9], -0.0962; in assay [10], 0.0373; in assay [11] it was -0.784; in assay [15], 0.2; in assay [17], -0.0279. Moreover, the composite z-score is -0.0241 in assay [18], 0.0627 in assay [19] and -0.294 in [20]. In addition, the z-score was 0.0424 (inactive) in assay [8]; -0.711 (inactive) in assay [12]; 0.214 (inactive) in assay [13]; -0.478 (inactive) in assay [14]; 0.805 (inactive) in assay [16].
On to `CCCNC(=O)OC[C@H]1O[C@H](CCON=C2c3cc(OC)ccc3O[C@H](c3cccc(OC)c3)[C@H]2O)C=C[C@@H]1Oc1ccc(OC)cc1`, for which the composite z-score in assay [1] is -0.231; in assay [2] it was 0.768; in assay [3], -0.0647; in [4], 0.884; in assay [5], 1.17; in assay [6], 0.64. Further, the composite z-score in [7] is 0.93; in assay [9], 0.167; in assay [10] it was -0.0237; in assay [11], 0.799; in assay [15], 0.972; in assay [17] it was 0.451. For the same compound, the composite z-score came to 0.716 in [18], 0.468 in assay [19] and 0.0897 in assay [20]. For the same compound, the z-score in assay [8] was 0.446 (inactive); in [12], -0.409 (inactive); in assay [13], 0.464 (inactive); in assay [14], 0.479 (inactive); in assay [16] it was 0.8 (inactive).
